# About 79,000 compounds went through this panel and 15% of them were active in at least one assay; those are over-represented in the sample as a whole. Values without a mark were called inactive. Activity calls are given as the source filed them. Cut-off read from the data, not from the text of the source: active = growth inhibition above about 70%; inactive = the rest.
# Legend:
# [1] = NCI Yeast Anticancer Drug Screen. Data for the rad52 strain (AID 147);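 note: 0% = growth of vehicle-treated control cultures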; settings: S. cerevisiae rad52 mutant growth inhibition, hits give high values
# In short: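 Here a repair-compromised yeast strain receives each compound; its growth is then quantified and normalised to vehicle-only controls.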
# [2] = NCI Yeast Anticancer Drug Screen. Data for the wt1 strain (AID 149);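 note: 0% = growth of vehicle-treated wt1 cultures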; settings: S. cerevisiae wt1 strain (SPY 50644) growth inhibition, hits give high values
# In short: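 Compounds are added to wt1 yeast cultures. Growth is then measured. Inhibition is expressed relative to vehicle-treated controls.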
# [3] = NCI Yeast Anticancer Drug Screen. Data for the rad50EPP+ strain (AID 151);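 note: 0% = growth of vehicle-treated control cultures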; settings: S. cerevisiae rad50 mutant strain, hits give high values
# In short: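 Read-out is yeast growth inhibition relative to vehicle; cells used were the rad50EPP+ strain.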
# [4] = NCI Yeast Anticancer Drug Screen. Data for the mgt1 strain (AID 153); settings: S. cerevisiae mgt1 mutant growth inhibition, hits give high values
# In short: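 Measured: inhibition of mgt1 yeast growth by compound, normalized to vehicle-treated cultures.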
# [5] = NCI Yeast Anticancer Drug Screen. Data for the rad50 strain (AID 155);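 note: 0% = growth of vehicle-only cultures of the same strain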; settings: S. cerevisiae rad50 strain growth inhibition, hits give high values
# In short: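 Inhibition values express reduced yeast growth in compound-treated cultures relative to vehicle-treated controls.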
# [6] = NCI Yeast Anticancer Drug Screen. Data for the mec2-1 strain (AID 157); settings: S. cerevisiae mec2-1 strain, hits give high values
# In short: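 Using mec2-1 yeast: add compound, measure growth, express inhibition versus vehicle-treated cultures.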
# [7] = NCI Yeast Anticancer Drug Screen. Data for the rad14 strain (AID 159);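 note: 0% = growth of vehicle-treated control cultures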; settings: S. cerevisiae rad14 strain growth inhibition, hits give high values
# In short: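 A mutant yeast strain defective in DNA damage repair is treated with compound; inhibition of its growth is scored against untreated, vehicle-exposed cultures.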
# [8] = NCI Yeast Anticancer Drug Screen. Data for the sgs1 mgt1 strain (AID 161);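 note: 0% = growth of cultures given vehicle only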; settings: S. cerevisiae sgs1 mgt1 strain, hits give high values
# In short: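 This yeast growth screen uses a strain with defined DNA-repair lesions; compound-treated growth is compared with vehicle-treated growth.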
# [9] = NCI Yeast Anticancer Drug Screen. Data for the CLN2oe strain (AID 163);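 note: 0% = growth of vehicle-only control cultures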; settings: S. cerevisiae CLN2oe strain, hits give high values
# In short: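 Whole-cell yeast growth assay. A strain engineered for altered cell-cycle control received compound, and inhibition relative to vehicle-treated cultures was recorded.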
# [10] = NCI Yeast Anticancer Drug Screen. Data for the cln2 rad14 strain (AID 165);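 note: 0% = growth equal to vehicle treated cultures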; settings: S. cerevisiae cln2 rad14 strain, hits give high values
# In short: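 Yeast strain cln2 rad14, bearing defects in cell cycle control and DNA repair, serves as the test system; values reflect growth inhibition compared with vehicle.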
# [11] = NCI Yeast Anticancer Drug Screen. Data for the bub3 strain (AID 167); settings: S. cerevisiae bub3 mutant strain, hits give high values
# In short: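 Steps: expose the mutant yeast strain to compound; grow alongside vehicle-treated cultures; measure growth; express inhibition against the vehicle cultures.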
# [12] = NCI Yeast Anticancer Drug Screen. Data for the wt2 strain (AID 169);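 note: 0% = growth of vehicle-treated yeast cultures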; settings: S. cerevisiae wt2 strain growth inhibition, hits give high values
# In short: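 Treated yeast vs. vehicle-treated yeast: growth inhibition determined.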
# [13] = NCI Yeast Anticancer Drug Screen. Data for the mlh1 strain (AID 171);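 note: 0% = growth of vehicle-treated control cultures of the same strain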; settings: S. cerevisiae mlh1 strain growth inhibition, hits give high values
# In short: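 A yeast strain with a defined genetic lesion serves as the test organism. Cultures receive compound or vehicle, and growth is measured.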
# [14] = NCI Yeast Anticancer Drug Screen. Data for the sgs1 strain (AID 173);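 note: 0% = growth of vehicle-only control cultures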; settings: S. cerevisiae sgs1 mutant, hits give high values
# In short: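 A genetically defined yeast mutant is incubated with the test compound, and its growth is compared to that of the same strain given vehicle.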
# [15] = NCI Yeast Anticancer Drug Screen. Data for the mlh1 rad18 strain (AID 175); settings: S. cerevisiae mlh1 rad18 strain growth inhibition, hits give high values
# In short: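 Steps: expose repair-defective yeast to compound; measure growth; express inhibition against vehicle-treated controls.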
# [16] = NCI Yeast Anticancer Drug Screen. Data for the rad18 strain (AID 177); settings: S. cerevisiae rad18 mutant growth inhibition, hits give high values
# In short: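 Measured value is growth inhibition of a yeast strain bearing a DNA repair alteration, referenced to vehicle-treated cells.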
# [17] = at 5.0 µM (retest, dose inferred, filed as 0.5)
# [18] = at 50.0 µM (retest, dose inferred, filed as 5.0)
smiles,measurement,setting,value
CC1=NN(C(=O)c2ccccc2O)C(=O)/C1=C/c1ccco1,growth inhibition,[1]; at 1.2 µM,1%
same,growth inhibition,[1]; at 3.7 µM,16%
same,growth inhibition,[1]; at 11.0 µM,76% (active)
same,growth inhibition,[1]; at 33.0 µM,92% (active)
same,growth inhibition,[1]; at 100.0 µM,96% (active)
same,growth inhibition,[2]; at 1.2 µM,21%
same,growth inhibition,[2]; at 3.7 µM,30%
same,growth inhibition,[2]; at 11.0 µM,70% (active)
same,growth inhibition,[2]; at 33.0 µM,90% (active)
same,growth inhibition,[2]; at 100.0 µM,95% (active)
same,growth inhibition,[3]; at 1.2 µM,9%
same,growth inhibition,[3]; at 3.7 µM,45%
same,growth inhibition,[3]; at 11.0 µM,49%
same,growth inhibition,[3]; at 33.0 µM,48%
same,growth inhibition,[3]; at 100.0 µM,93% (active)
same,growth inhibition,[4]; at 1.2 µM,-5%
same,growth inhibition,[4]; at 3.7 µM,27%
same,growth inhibition,[4]; at 11.0 µM,65%
same,growth inhibition,[4]; at 33.0 µM,88% (active)
same,growth inhibition,[4]; at 100.0 µM,96% (active)
same,growth inhibition,[5]; at 1.2 µM,-3%
same,growth inhibition,[5]; at 3.7 µM,17%
same,growth inhibition,[5]; [17],11%
same,growth inhibition,[5]; at 11.0 µM,64%
same,growth inhibition,[5]; at 33.0 µM,89% (active)
same,growth inhibition,[5]; [18],89% (active)
same,growth inhibition,[5]; at 50.0 µM,87.5% (active)
same,growth inhibition,[5]; at 100.0 µM,95% (active)
same,growth inhibition,[6]; at 1.2 µM,-4%
same,growth inhibition,[6]; at 3.7 µM,2%
same,growth inhibition,[6]; [17],19%
same,growth inhibition,[6]; at 11.0 µM,75% (active)
same,growth inhibition,[6]; at 33.0 µM,91% (active)
same,growth inhibition,[6]; [18],93% (active)
same,growth inhibition,[6]; at 50.0 µM,87.2% (active)
same,growth inhibition,[6]; at 100.0 µM,96% (active)
same,growth inhibition,[7]; at 1.2 µM,-1%
same,growth inhibition,[7]; at 3.7 µM,15%
same,growth inhibition,[7]; at 11.0 µM,69%
same,growth inhibition,[7]; at 33.0 µM,89% (active)
same,growth inhibition,[7]; at 100.0 µM,96% (active)
same,growth inhibition,[8]; [17],2%
same,growth inhibition,[8]; [18],90% (active)
same,growth inhibition,[8]; at 50.0 µM,87.3% (active)
same,growth inhibition,[9]; at 1.2 µM,6%
same,growth inhibition,[9]; at 3.7 µM,7%
same,growth inhibition,[9]; at 11.0 µM,81% (active)
same,growth inhibition,[9]; at 33.0 µM,91% (active)
same,growth inhibition,[9]; at 100.0 µM,95% (active)
same,growth inhibition,[10]; [17],28%
same,growth inhibition,[10]; [18],90% (active)
same,growth inhibition,[10]; at 50.0 µM,83.5% (active)
same,growth inhibition,[11]; at 1.2 µM,40%
same,growth inhibition,[11]; at 3.7 µM,52%
same,growth inhibition,[11]; [17],43%
same,growth inhibition,[11]; at 11.0 µM,91% (active)
same,growth inhibition,[11]; at 33.0 µM,95% (active)
same,growth inhibition,[11]; [18],94% (active)
same,growth inhibition,[11]; at 50.0 µM,87% (active)
same,growth inhibition,[11]; at 100.0 µM,97% (active)
same,growth inhibition,[12]; at 1.2 µM,11%
same,growth inhibition,[12]; at 3.7 µM,31%
same,growth inhibition,[12]; at 11.0 µM,80% (active)
same,growth inhibition,[12]; at 33.0 µM,92% (active)
same,growth inhibition,[12]; at 100.0 µM,96% (active)
same,growth inhibition,[13]; at 1.2 µM,12%
same,growth inhibition,[13]; at 3.7 µM,32%
same,growth inhibition,[13]; at 11.0 µM,71% (active)
same,growth inhibition,[13]; at 33.0 µM,89% (active)
same,growth inhibition,[13]; at 100.0 µM,96% (active)
same,growth inhibition,[14]; at 1.2 µM,7%
same,growth inhibition,[14]; at 3.7 µM,44%
same,growth inhibition,[14]; at 11.0 µM,67%
same,growth inhibition,[14]; at 33.0 µM,85% (active)
same,growth inhibition,[14]; at 100.0 µM,92% (active)
same,growth inhibition,[15]; [17],27%
same,growth inhibition,[15]; [18],94% (active)
same,growth inhibition,[15]; at 50.0 µM,82.5% (active)
same,growth inhibition,[16]; at 1.2 µM,0%
same,growth inhibition,[16]; at 3.7 µM,17%
same,growth inhibition,[16]; at 11.0 µM,48%
same,growth inhibition,[16]; at 33.0 µM,86% (active)
same,growth inhibition,[16]; at 100.0 µM,94% (active)
O=C(O)c1cc2c(cc1S(=O)(=O)O)C1C(C3C2C2(Cl)C(Cl)=C(Cl)C3(Cl)C2(Cl)Cl)C2(Cl)C(Cl)=C(Cl)C1(Cl)C2(Cl)Cl (stereo not drawn),growth inhibition,[1]; at 1.2 µM,0%
same,growth inhibition,[1]; at 3.7 µM,3%
same,growth inhibition,[1]; at 11.0 µM,13%
same,growth inhibition,[1]; at 33.0 µM,78% (active)
same,growth inhibition,[1]; at 100.0 µM,95% (active)
same,growth inhibition,[2]; at 1.2 µM,2%
same,growth inhibition,[2]; at 3.7 µM,0%
same,growth inhibition,[2]; at 11.0 µM,3%
same,growth inhibition,[2]; at 33.0 µM,62%
same,growth inhibition,[2]; at 100.0 µM,96% (active)
same,growth inhibition,[3]; at 1.2 µM,3%
same,growth inhibition,[3]; at 3.7 µM,-2%
same,growth inhibition,[3]; at 11.0 µM,-52%
same,growth inhibition,[3]; at 33.0 µM,-84%
same,growth inhibition,[3]; at 100.0 µM,61%
same,growth inhibition,[4]; at 1.2 µM,2%
same,growth inhibition,[4]; at 3.7 µM,-1%
same,growth inhibition,[4]; at 11.0 µM,22%
same,growth inhibition,[4]; at 33.0 µM,92% (active)
same,growth inhibition,[4]; at 100.0 µM,96% (active)
same,growth inhibition,[5]; at 1.2 µM,2%
same,growth inhibition,[5]; at 3.7 µM,1%
same,growth inhibition,[5]; [17],17%
same,growth inhibition,[5]; at 11.0 µM,9%
same,growth inhibition,[5]; at 33.0 µM,63%
same,growth inhibition,[5]; [18],96% (active)
same,growth inhibition,[5]; at 50.0 µM,96.2% (active)
same,growth inhibition,[5]; at 100.0 µM,90% (active)
same,growth inhibition,[6]; at 1.2 µM,-3%
same,growth inhibition,[6]; at 3.7 µM,-2%
same,growth inhibition,[6]; [17],20%
same,growth inhibition,[6]; at 11.0 µM,0%
same,growth inhibition,[6]; at 33.0 µM,85% (active)
same,growth inhibition,[6]; [18],96% (active)
same,growth inhibition,[6]; at 50.0 µM,95.4% (active)
same,growth inhibition,[6]; at 100.0 µM,96% (active)
same,growth inhibition,[7]; at 1.2 µM,0%
same,growth inhibition,[7]; at 3.7 µM,3%
same,growth inhibition,[7]; at 11.0 µM,24%
same,growth inhibition,[7]; at 33.0 µM,84% (active)
same,growth inhibition,[7]; at 100.0 µM,96% (active)
same,growth inhibition,[8]; [17],37%
same,growth inhibition,[8]; [18],97% (active)
same,growth inhibition,[8]; at 50.0 µM,94.4% (active)
same,growth inhibition,[9]; at 1.2 µM,-4%
same,growth inhibition,[9]; at 3.7 µM,-5%
same,growth inhibition,[9]; at 11.0 µM,-11%
same,growth inhibition,[9]; at 33.0 µM,51%
same,growth inhibition,[9]; at 100.0 µM,88% (active)
same,growth inhibition,[10]; [17],11%
same,growth inhibition,[10]; [18],97% (active)
same,growth inhibition,[10]; at 50.0 µM,93.7% (active)
same,growth inhibition,[11]; at 1.2 µM,-3%
same,growth inhibition,[11]; at 3.7 µM,-5%
same,growth inhibition,[11]; [17],2%
same,growth inhibition,[11]; at 11.0 µM,-11%
same,growth inhibition,[11]; at 33.0 µM,74% (active)
same,growth inhibition,[11]; [18],98% (active)
same,growth inhibition,[11]; at 50.0 µM,94.8% (active)
same,growth inhibition,[11]; at 100.0 µM,94% (active)
